HT1080 IDH1KD tx – qHTS for induction of synthetic lethality in tumor cells producing 2HG: qHTS for the HT-1080-IDH1KD cell line; HT-1080 IDH1 knockdown viability, ATP luminescence, 48 h; Potency, µM (doses to about 46.1 µM), without a hit: top-dose activity, negative = toxicity, actives largely listed as cytotoxic; 360,000 compounds, 2% hits; AID 686971, 2013;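 further: 0% = DMSO wells and -100% = cell-free medium wells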
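Viability of IDH1-knockdown HT-1080 fibrosarcoma cells was assessed by CellTiter-Glo after 48 h at 37 °C with titrated compound; concentration-effect curves were classified by fit quality and response size.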
KB-3-1 cytotox – qHTS assay for MDR1-selective chemotherapeutics: Primary screen using the parental adenocarcinoma cell KB-3-1 | KB-3-1 viability, CellTiter-Glo ATP luminescence, 72 h | Potency, µM (doses to about 46.1 µM), hits mostly cytotoxic | 400,000 compounds, 1.4% hits | AID 1347075, 2019; further: on the % scale 0 is the no-effect control and ±100 the full control effect; nearly all actives have a fitted effect of over 60% in size
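Cytotoxicity in the drug-sensitive parental line KB-3-1 was scored as loss of CellTiter-Glo luminescence following 72 h incubation with compound. Values come from curve fitting of normalized concentration-response data.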
MCF10A rereplic – A quantitative high throughput screen for small molecules that induce DNA re-replication in MCF 10a normal breast cells | Potency, µM (highest dose often 46.1 µM), inactives show top-dose activity, positive = re-replication, most hits filed as activators | MCF 10A DNA re-replication, Hoechst nuclear intensity, 48 h | 350,000 compounds, 2.9% hits; further: % of control where 0% means no effect; nearly all actives have a fitted effect of over 50% in size
SW480 rerep – A quantitative high throughput screen for small molecules that induce DNA re-replication in SW480 colon adenocarcinoma cells | SW480 DNA re-replication, Hoechst DNA content imaging, 48 h | Potency, µM (series often up to 46.1 µM), for the others: top-dose re-replication activation, hits mostly activators | 340,000 compounds, 1.8% hits | AID 624297, 2012; further: % of control where 0% means no effect; nearly all actives have a fitted effect of over 55% in size
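250 cells/well; 23 nL cpd via pin tool; 48 hr, 37 C, 5% CO2; Hoechst 40 min; imager read of total nuclear intensity, ex 405/em 500-530 nm.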
HT1080-NT tox – qHTS for induction of synthetic lethality in tumor cells producing 2HG: qHTS for the HT-1080-NT fibrosarcoma cell line | Potency, µM (highest dose often 46.1 µM), for inactives: at the highest dose activity, negative = less viability, hits mostly cytotoxic | AID 686970, 2013 | HT-1080-NT fibrosarcoma viability, CellTiter-Glo ATP luminescence, 48 h | 360,000 compounds, 1.6% hits;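 further: NT is the 2HG producing partner of a matched IDH1 knockdown line; 0% = DMSO-treated cells and -100% = media-only wells without cells; nearly all actives have a fitted effect of over 55% in size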
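Read-out is CellTiter-Glo luminescence after 10 minutes at room temperature, following 48 hours' compound treatment of HT-1080-NT cells (750 cells/well, RPMI, 5% FBS, 37 degrees C).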
KB-V1 MDR tox – qHTS assay for MDR1-selective chemotherapeutics: Primary screen using the drug-selected MDR subline cells KB-V1; KB-V1 MDR cells viability, CellTiter-Glo, 72 h; Potency, µM (top dose mostly 46.1 µM), hits mostly cytotoxic; 400,000 compounds, 3.4% hits; further: on the % scale 0 is the no-effect control and ±100 the full control effect; nearly all actives have a fitted effect of over 60% in size
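KB-V1 MDR subline cells in DMEM (phenol-red free, 10% FBS) exposed to compounds in qHTS concentration series for 72 h at 37 degrees C. Viability read by CellTiter-Glo luminescence; concentration-effect curves fitted after normalization and correction.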
* marks the source's active call; other numbers are inactive results; [ ] = another dose, or the depositor's remark. Sampled rows, rich in hits. Any-hit rate of the full collection: about 8%. The call rests on the fitted dose curve; in most records, active means well fitted curve in the direction sought with a large enough effect; inconclusive means small, poorly fitted or top-dose-only effect, or another doubt; inactive means no such curve, though single readings can be large; an effect the other way counts as inactive or inconclusive. Potency means the concentration at half of the fitted maximal effect.

Screening O=C(NCCc1ccccc1)c1cccc([N+](=O)[O-])c1 returned HT1080 IDH1KD tx 9%, KB-3-1 cytotox inactive, MCF10A rereplic -11%, SW480 rerep -5%, HT1080-NT tox 10% and KB-V1 MDR tox 18µM*.
`CCOc1cc(/C=N/N=C/c2ccc(O)c(OCC)c2)ccc1O` gave HT1080 IDH1KD tx 3%, KB-3-1 cytotox inactive, MCF10A rereplic 9%, SW480 rerep -8%, HT1080-NT tox -1% and KB-V1 MDR tox inactive.
NC(N)=N/N=C/c1ccc(OCc2ccccc2)cc1 was read as HT1080 IDH1KD tx inconclusive, KB-3-1 cytotox inconclusive, MCF10A rereplic 1%, SW480 rerep 0%, HT1080-NT tox 18µM* and KB-V1 MDR tox inactive.
`COC(=O)[C@@]1(Cc2ccc(OC)cc2)[C@@H]2C(=CC(=O)[C@H]2CC(=O)C(=O)N(C)C)CN1C(=O)c1ccccc1` gave HT1080 IDH1KD tx inconclusive, KB-3-1 cytotox 16µM*, MCF10A rereplic inconclusive, SW480 rerep inconclusive, HT1080-NT tox inconclusive and KB-V1 MDR tox inconclusive.
Screening COc1ccc(NC(=O)CN(C)C(=O)c2ccc3ccccc3c2)cc1 returned HT1080 IDH1KD tx 0%, KB-3-1 cytotox inactive, MCF10A rereplic -4%, SW480 rerep 4%, HT1080-NT tox -9% and KB-V1 MDR tox inactive.
COc1ccc2c(c1)c1c(c(=O)n(-c3cccc(Cl)c3)c(=O)n1C)n2C was read as KB-3-1 cytotox inactive and KB-V1 MDR tox inconclusive.
`O=C(Nc1ccccc1F)NC1CCN(Cc2nnnn2Cc2ccc(F)cc2)CC1` gave HT1080 IDH1KD tx 4%, KB-3-1 cytotox inactive, MCF10A rereplic 4%, SW480 rerep -2%, HT1080-NT tox 4% and KB-V1 MDR tox 15µM*.
COc1ccc(NC(=O)CN2CCc3ccccc3C2)cc1S(=O)(=O)N1CCOCC1 was read as HT1080 IDH1KD tx -8%, KB-3-1 cytotox inactive, MCF10A rereplic 1%, SW480 rerep 0%, HT1080-NT tox -13% and KB-V1 MDR tox inactive.
For Cc1nc(C(F)(F)F)c(C(=O)NC(=O)Nc2ccccc2)s1 the results were HT1080 IDH1KD tx -3%, KB-3-1 cytotox inactive, MCF10A rereplic -1%, SW480 rerep -6%, HT1080-NT tox -1% and KB-V1 MDR tox inactive.
O=C1N/C(=N/NC(=O)c2cccc3ccccc23)S/C1=C\c1ccccc1OCc1ccccc1 was read as HT1080 IDH1KD tx inconclusive, KB-3-1 cytotox inconclusive, MCF10A rereplic 23µM*, SW480 rerep 5%, HT1080-NT tox inconclusive and KB-V1 MDR tox inactive.
For Cc1cc(C(=O)Cn2nc(C(=O)O)c3ccccc3c2=O)c(C)n1CCc1ccc(Cl)cc1 the results were HT1080 IDH1KD tx -13%, KB-3-1 cytotox inactive, MCF10A rereplic 4%, SW480 rerep -2%, HT1080-NT tox -1% and KB-V1 MDR tox inconclusive.
For Cc1ccc(NC(=O)Cn2cccc2)cc1C the results were HT1080 IDH1KD tx -9%, KB-3-1 cytotox inactive, MCF10A rereplic -3%, SW480 rerep -2%, HT1080-NT tox 13% and KB-V1 MDR tox inactive.
Screening CC(C)c1ccc(S(=O)(=O)c2nnn3c2nc(NC2CCCC2)c2sccc23)cc1 returned KB-3-1 cytotox inactive and KB-V1 MDR tox inactive.
`CSc1ccccc1NC(=O)COc1ccc(Cl)cc1C` gave HT1080 IDH1KD tx 18%, KB-3-1 cytotox inconclusive, MCF10A rereplic inconclusive, SW480 rerep 8%, HT1080-NT tox 17% and KB-V1 MDR tox 13µM*.
For CNC(=S)NNC(=O)COc1cccc(C)c1C the results were HT1080 IDH1KD tx 8%, KB-3-1 cytotox inactive, MCF10A rereplic -2%, SW480 rerep -2%[9.22 µM], HT1080-NT tox 26% and KB-V1 MDR tox inactive.
Screening O=C(CSc1nnc(Cn2nnc3ccccc32)o1)N(Cc1ccc(F)cc1)c1ccccc1 returned HT1080 IDH1KD tx inconclusive, KB-3-1 cytotox 5.2µM*, MCF10A rereplic 17%, SW480 rerep -2%, HT1080-NT tox 0.28µM* and KB-V1 MDR tox inconclusive.
For Cc1cccc(NC(=O)CNC(=O)Cn2ncc(Cl)c(Cl)c2=O)c1C the results were HT1080 IDH1KD tx 7.3µM*, KB-3-1 cytotox inconclusive, MCF10A rereplic 5.2µM*, SW480 rerep 8.2µM*, HT1080-NT tox 26µM* and KB-V1 MDR tox inconclusive.
`O=C(C[n+]1ccccc1)c1ccc(NC(=O)c2ccccc2)cc1` gave HT1080 IDH1KD tx -1%, KB-3-1 cytotox inactive, MCF10A rereplic 27%, SW480 rerep 7%, HT1080-NT tox -8% and KB-V1 MDR tox inactive.
Cc1sc(NC(=S)NC(=O)CCc2ccccc2)c(C(N)=O)c1C was read as HT1080 IDH1KD tx inconclusive, KB-3-1 cytotox 0.18µM*, MCF10A rereplic 0.13µM*, SW480 rerep 0.29µM*, HT1080-NT tox 0.16µM* and KB-V1 MDR tox inconclusive.
For COc1ccc(-c2cn3ccccc3n2)cc1 the results were HT1080 IDH1KD tx inconclusive, KB-3-1 cytotox inconclusive, MCF10A rereplic -1%, SW480 rerep -5%, HT1080-NT tox inconclusive and KB-V1 MDR tox inconclusive.
Screening COc1ccc(C)cc1NC(=O)CN(C)S(=O)(=O)c1cnc[nH]1 returned HT1080 IDH1KD tx 0%, KB-3-1 cytotox inactive, MCF10A rereplic 23µM*, SW480 rerep inconclusive, HT1080-NT tox 0% and KB-V1 MDR tox inactive.
Cc1ccc(S(=O)(=O)Nc2cccc(C(=O)NCc3cccnc3)c2)cc1F was read as HT1080 IDH1KD tx 6.5µM*, KB-3-1 cytotox 7.3µM*, MCF10A rereplic 2.9µM*, SW480 rerep 6.5µM*, HT1080-NT tox inconclusive and KB-V1 MDR tox inactive.
For CCNc1ccc(Br)cc(C(=O)/C=C/c2c(Cl)cccc2Cl)c1=O the results were HT1080 IDH1KD tx inconclusive, KB-3-1 cytotox inconclusive, MCF10A rereplic 23µM*, SW480 rerep inconclusive, HT1080-NT tox inconclusive and KB-V1 MDR tox inactive.
Screening COc1cccc(-n2nnc3c(=O)n(CC(=O)N4CCC(Cc5ccccc5)CC4)cnc32)c1 returned HT1080 IDH1KD tx 17%, KB-3-1 cytotox inconclusive, MCF10A rereplic -3%, SW480 rerep -9%, HT1080-NT tox 5% and KB-V1 MDR tox 5.2µM*.
Screening CCCc1nc(NCc2ccncc2)c2nnn(Cc3ccccc3F)c2n1 returned HT1080 IDH1KD tx 18µM*, KB-3-1 cytotox inactive, MCF10A rereplic -2%, SW480 rerep -7%, HT1080-NT tox inconclusive and KB-V1 MDR tox inconclusive.
